Structures can show the parent of a compound that is named as a salt.
Assays:
[1] = test system: Staphylococcus aureus MW2 delta-mecA (mecA-); experiment: normalized GFP fluorescence (growth of mecA- strain) (fraction of control range); higher = more growth of mecA- strain; conditions: compound concentration: 150 uM; cefoxitin: subinhibitory; fluorescent label: GFP
How it was run: (§1)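 Two pre-induced S. aureus MW2 strains, one with the gene labeled by DsRed and one lacking it labeled by GFP, were mixed 1:1 in LB with a subinhibitory antibiotic dose set daily. The mix went at 5 µL/well onto 150 μM compound (1.5% DMSO) in 1536-well plates, single replicate, and grew unshaken 20 h at 37 °C, 90% humidity. DsRed (540/590) and GFP (485/520) values were scaled per plate between single-strain control medians, and plates with high untreated ratios or rows with DsRed/GFP >10 were left out.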

[2] = test system: Staphylococcus aureus MW2 (mecA+); experiment: normalized DsRed fluorescence (growth of mecA+ strain) (fraction of control range); higher = more growth of mecA+ strain; conditions: compound concentration: 150 uM; cefoxitin: subinhibitory; fluorescent label: DsRed
How it was run: as §1

Compound	normalized GFP fluorescence [1]	normalized DsRed fluorescence [2]
CO[C@H]1O[C@@H]2O[C@@]3(C)CC[C@H]4[C@H](C)CC[C@@H]([C@H]1C)[C@@]24OO3	0.327	1.13
COc1cc(CNC(=O)CCCC/C=C/C(C)C)ccc1O	0.0346	0.539
Nc1nc2c(ncn2COC(CO)CO)c(=O)[nH]1	0.466	0.948
CC(=O)OCC(=O)[C@@]12OC3(CCCC3)O[C@@H]1C[C@H]1[C@@H]3CCC4=CC(=O)C=C[C@]4(C)[C@@]3(F)[C@@H](O)C[C@@]12C	0.197	0.883
OC(Cn1cncn1)(Cn1cncn1)c1ccc(F)cc1F	0.417	0.746
CN1CCN(CC(=O)N2c3ccccc3C(=O)Nc3cccnc32)CC1	0.28	0.759
CC(C(=O)O)c1cccc(Oc2ccccc2)c1 (configuration not stated)	0.136	0.467
Clc1ccc2nsnc2c1NC1=NCCN1 [Tizanidine HCl]	0.539	0.515
CCCc1cc(=O)[nH]c(=S)[nH]1	0.668	0.582
C[C@H]1[C@H](OC(=O)CCC(=O)O)O[C@@H]2O[C@@]3(C)CC[C@H]4[C@H](C)CC[C@@H]1[C@@]24OO3	0.737	0.712
COc1ccc(O)cc1	0.353	0.504
COc1ccccc1OCC(O)COC(N)=O (configuration not stated)	0.207	0.692
C[C@]12CCC(=O)C=C1CC[C@@H]1[C@@H]2[C@@H](O)C[C@@]2(C)[C@H]1CC[C@]2(O)C(=O)CO	0.268	0.562
N[C@@H](Cc1ccc(O)c(O)c1)C(=O)O	0.506	0.611
CC(C)(C)NCC(O)c1cc(O)cc(O)c1 (configuration not stated)	0.587	0.611
CC(=O)CC(c1ccccc1)c1c(O)c2ccccc2oc1=O (configuration not stated)	0.718	0.285
CSCC[C@H](NC(=O)[C@H](Cc1c[nH]c2ccccc12)NC(=O)CCNC(=O)OC(C)(C)C)C(=O)N[C@@H](CC(=O)O)C(=O)N[C@@H](Cc1ccccc1)C(N)=O	0.461	0.68
Cn1cnc2c1c(=O)[nH]c(=O)n2C	0.351	0.469
CNCc1ccc(-c2[nH]c3cc(F)cc4c3c2CCNC4=O)cc1	0.424	0.641
Cc1cc(-c2ccccc2)nnc1NCCN1CCOCC1	0.44	0.611
C[C@H]1C[C@@H]2[C@H]([C@@H](O)C[C@@]3(C)[C@H]2CC[C@]3(O)C(=O)COC(=O)CCC(=O)O)[C@@]2(C)C=CC(=O)C=C12	0.634	0.526
CCOC(=O)C1=C[C@@H](OC(CC)CC)[C@H](NC(C)=O)[C@@H](N)C1	0.257	0.588
N#C[C@@H]1C[C@@H]2C[C@@H]2N1C(=O)[C@@H](N)C12CC3CC(CC(O)(C3)C1)C2	0.824	0.518

Compound	normalized GFP fluorescence [1]	normalized DsRed fluorescence [2]
CC(C)[N+](C)(CCOC(=O)C1c2ccccc2Oc2ccccc21)C(C)C	0.295	0.691
O=C1CCc2cc(OCCCCc3nnnn3C3CCCCC3)ccc2N1	0.533	0.561
CCCC(CCC)C(=O)O [Valproic acid sodium salt (Sodium valproate)]	0.506	0.638
CN(C)CCOc1ccc(/C(=C(/CCCl)c2ccccc2)c2ccccc2)cc1	0.000588	0.0394
O=C(O)c1ccccc1C(=O)Nc1ccc(S(=O)(=O)Nc2nccs2)cc1	0.538	0.763
CC(C)[C@H](N)C(=O)OCCOCn1cnc2c(=O)nc(N)[nH]c21 [Valaciclovir HCl]	0.302	0.782
CC1CCC(NC(=O)N(CCCl)N=O)CC1 (configuration not stated)	0.55	0.439
CC(=O)OCC(=O)[C@@]12OC(C)(C)O[C@@H]1C[C@H]1[C@@H]3C[C@H](F)C4=CC(=O)C=C[C@]4(C)[C@@]3(F)[C@@H](O)C[C@@]12C	0.439	0.736
CC(=O)Oc1cccc(O)c1	0.353	0.584
O=C(c1ccc(F)cc1)C1CCN(CCn2c(=O)[nH]c3ccccc3c2=O)CC1	0.217	0.83
Cc1ccc(/C(=C\CN2CCCC2)c2ccccn2)cc1	0.244	0.576
COC(=O)C1=C(C)NC(C)=C(C(=O)OC(C)C)C1c1cccc2nonc12 (configuration not stated)	0.00618	1.51
CCCCC(=O)O[C@]1(C(=O)CO)CC[C@H]2[C@@H]3CCC4=CC(=O)CC[C@]4(C)[C@H]3[C@@H](O)C[C@@]21C	0.382	0.447
COCCCOc1cc(C[C@@H](C[C@H](N)[C@@H](O)C[C@H](C(=O)NCC(C)(C)C(N)=O)C(C)C)C(C)C)ccc1OC	0.131	0.717
CCCCC1C(=O)N(c2ccccc2)N(c2ccccc2)C1=O [Phenylbutazone (Butazolidin, Butatron)]	0.207	0.436
NS(=O)(=O)c1cc2c(cc1C(F)(F)F)NC(Cc1ccccc1)NS2(=O)=O (configuration not stated)	0.428	0.653
Cc1cccc(C)c1OCC(=O)N[C@@H](Cc1ccccc1)[C@@H](O)C[C@H](Cc1ccccc1)NC(=O)[C@H](C(C)C)N1CCCNC1=O [Lopinavir (ABT-378)]	0.126	0.671
Nc1nc(O)c2ncn(CCC(CO)CO)c2n1	0.331	0.941
CC(C)CN(C[C@@H](O)[C@H](Cc1ccccc1)NC(=O)O[C@H]1CCOC1)S(=O)(=O)c1ccc(N)cc1 [Amprenavir (Agenerase)]	0.174	0.506
NS(=O)(=O)Cc1noc2ccccc12 [Zonisamide]	0.595	0.893
Cc1cc(C(C)(C)C)c(O)c(C)c1CC1=NCCN1 [Oxymetazoline hydrochloride]	0.135	1.28
CCCCCCCN(CC)CCCC(O)c1ccc(NS(C)(=O)=O)cc1 (configuration not stated) [Ibutilide fumarate]	0.723	0.737
S=P(N1CC1)(N1CC1)N1CC1	0.213	0.86
